High-throughput results as filed in PubChem BioAssay.
Most compounds without a hit are left out; they make up all but 4.7% or so of the library.
D3 ag = activates the human D3 dopamine receptor; P35462; D3R DiscoveRx beta-arrestin cells, luminescence, 90 min; max activation, %; 410,000 tested, 0.58% active; in the data active = max activation above about 30%; note: 0% is about no effect
Target sequence (P35462 whole entry, looked up): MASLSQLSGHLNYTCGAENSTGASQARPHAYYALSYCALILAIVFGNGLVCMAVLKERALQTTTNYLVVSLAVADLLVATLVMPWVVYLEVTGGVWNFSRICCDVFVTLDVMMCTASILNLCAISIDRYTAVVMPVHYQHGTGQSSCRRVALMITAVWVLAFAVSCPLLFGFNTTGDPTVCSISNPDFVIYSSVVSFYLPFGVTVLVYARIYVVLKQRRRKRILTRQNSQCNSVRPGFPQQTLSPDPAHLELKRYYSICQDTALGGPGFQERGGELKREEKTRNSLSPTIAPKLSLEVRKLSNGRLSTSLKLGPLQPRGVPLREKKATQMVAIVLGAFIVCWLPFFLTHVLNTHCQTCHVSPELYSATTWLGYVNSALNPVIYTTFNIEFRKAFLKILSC
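Agonist mode: compounds and dopamine controls were applied to plated cells for 90 min at 37 degrees C after an overnight attachment at 1500 cells/well. Luminescent read-out followed 30 - 60 minutes at room temperature with DiscoveRx detection reagent.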
DRD3 antagonist = antagonists of human D3 dopamine receptor. P35462. D3R cells, DiscoveRx beta-arrestin luminescence, antagonist mode; stronger effect = lower value. max response, negative = inhibition, %. 360,000 tested, 2.5% active. AID 652054; in the data active = max response below about -50%; inconclusive = no clear call, values can overlap the other calls; note: % is set by controls: 0 for no effect and ±100 for the full control effect
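Cells expressing the human receptor were seeded at 1500 cells/well, incubated overnight at 37 degrees C in 5% CO2, then exposed to library compounds with dopamine controls for 90 minutes at 37 degrees C before luminescent detection.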
ATXN viability = cell viability loss in ATXN counter-screen; S2 cells (HEK-293 line with an ATXN2-luciferase reporter) viability, CellTiter-Fluor protease fluorescence, 24 h; AID 651635; Potency, µM (doses to about 56.7 µM), most hits filed as cytotoxic; 400,000 tested, 0.49% active; note: potency is the fitted concentration of half-maximal effect; nearly all actives have a fitted effect of over 40% in size
TGFb inhibitor = TGF-b pathway inhibition. HepG2 CAGA-GFP TGF-b/SMAD3 reporter, GFP fluorescence, 18 h; TGF-beta stimulated, 500 pg/mL final. Potency, µM (doses to about 46.1 µM), for the others: at the highest dose activity, negative = inhibition, usual class: inhibitors. 410,000 tested, 1.2% active; note: potency is the fitted concentration of half-maximal effect; % is set by controls: 0 for no effect and ±100 for the full control effect; nearly all actives have a fitted effect of over 65% in size
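Cell-based qHTS in HEPG2 carrying a CAGA-GFP Smad reporter; compounds added before 500 pg/mL final TGF-beta, 18 h incubation at 37 degrees C, GFP fluorescence quantified per cell by imaging cytometry.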
ATXN2 expr inh = ATXN2 expression inhibition | AID 1745845 | Potency, µM (highest dose often 57 µM), without a hit: at the top dose activity change, negative = inhibition, most hits filed as inhibitors | 360,000 tested, 0.72% active | HEK-293 ATXN2-luciferase reporter, luminescence, 24 h; note: potency is the fitted concentration of half-maximal effect; % is set by controls: 0 for no effect and ±100 for the full control effect; nearly all actives have a fitted effect of over 55% in size
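qHTS (up to 57 uM final) was run with 24 h compound exposure of reporter cells at 37 °C. Each well was multiplexed: SteadyGlo luminescence measured ATXN2-luciferase expression after a fluorogenic Gly-Phe-AFC viability readout (25 uM final).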
HepG2 viability = HepG2 cytotoxicity, counter-screen for TGF-b inhibitors; 410,000 tested, 0.76% active; Potency, µM (highest dose often 46.1 µM), for inactives: top-dose activity change, negative = cytotoxicity, usual class: cytotoxic; AID 588856; HepG2 CAGA-GFP viability, ATP luminescence, 18 h; note: potency is the fitted concentration of half-maximal effect
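HepG2 CAGA-GFP cells (1000/well, DMEM with 1% FBS) received compound, then TGF-beta at 500 pg/mL final, and were incubated 18 hours at 37 degrees C. Viability was read by CellTiter-Glo luminescence. Media-only wells were set as complete cell-killing and DMSO as no toxicity.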
* = called active by the depositor; i = inactive; ? = inconclusive; nt = not tested or not shown. Unless noted, calls come from the whole dose curve; as a rule, active = well fitted curve in the direction sought with a large enough effect; inconclusive = small, poorly fitted or top-dose-only effect, or another doubt; inactive = no such curve, though single readings can be large; an effect the other way counts as inactive or inconclusive.

SMILES | D3 ag | DRD3 antagonist | ATXN viability | TGFb inhibitor | ATXN2 expr inh | HepG2 viability
O=C(C=C(O)c1ccc(Cl)cc1)C(=O)NNC(=O)C(O)(c1ccccc1)c1ccccc1 | 0 | -8 | i | -17% | -8% | -7%
Cc1nc(N/N=C/c2ccccn2)sc1C | 3 | 2 | ? | ? | 0% | -32%
Nc1nonc1OCCOCCOCCOc1nonc1N | -13 | -59* | i | 14% | -5% | 9%
COc1cccc(NC(=O)c2ccc3nc(Cc4ccccc4)oc3c2)c1 | 5 | nt | ? | ? | ? | -3%
Cc1cccc(NC(=O)c2ccc([N+](=O)[O-])s2)n1 | 1 | 5 | i | 14µM* | nt | -104%
Cc1cc(O)c(C(c2ccccc2)N2CCN(c3ccc(F)cc3)CC2)c(=O)n1Cc1ccco1 (stereo unspecified) | -22 | nt | nt | 14% | nt | 0%
COc1ccc(OCc2cccc(C(=O)NN)c2)cc1 | 2 | 2 | i | -3% | 2.2µM* | 4%
Cc1c(CNC2CCCCCC2)c(C(=O)O)c(C)n1Cc1cccc(Cl)c1 | -12 | nt | i | -16% | 3% | -14%
CC1C(=O)N(Cc2cn(Cc3ccco3)nn2)CCS(=O)(=O)N1Cc1ccc(-c2ccccc2Cl)cc1 (stereo unspecified) | 1 | 12 | 11µM* | ? | -12% | -31%
CC(C)(C)c1ccc(S(=O)(=O)/N=C2\C=C(NS(=O)(=O)c3ccccc3)C(=O)c3ccccc32)cc1 | -18 | ? | ? | ? | -17% | -51%
CCc1ccc(NC(=O)CSc2ccc(-c3ccccn3)nn2)cc1 | -3 | 1 | ? | ? | ? | -6%
COc1ccccc1NC(=O)c1c(NC(=O)c2cccs2)sc2c1CCC(C(C)(C)C)C2 (stereo unspecified) | -13 | nt | i | -12% | -3% | -12%
c1ccc(CN2CCC(Nc3nc(-c4cccnc4)nc4ccccc34)CC2)cc1 | -18 | ? | i | 16µM* | ? | -62%
O=C(CCN1CCCCCC1)Nc1ccc(F)c(F)c1 | -12 | -62* | i | -5% | -5% | 1%
Cc1ccc(O)c(NC(=O)CCS(=O)(=O)c2nc(-c3cccs3)cc(C(F)(F)F)n2)c1 | -2 | nt | nt | 10µM* | nt | 13µM*
CCOCCCNC(=O)c1[nH]c2cc(OC)ccc2c1Sc1ccccc1 | 5 | nt | i | -5% | 3% | 4%
CCN1CCN(CC(=O)N/N=C/c2cc(Br)cs2)CC1 | -4 | -53* | i | 14% | nt | 2%
CCCCCc1ccc(-c2cn(Cc3ccc4c(c3)C(=O)c3ccccc3C4=O)nn2)cc1 | nt | nt | nt | 0% | nt | 15%
CCOC(=O)CN1C(=O)C(O)(CC(=O)c2cc(OC)ccc2OC)c2ccccc21 (stereo unspecified) | 1 | nt | i | 1% | 1% | 0%
CC[C@]12c3[nH]c4cc(-c5ccco5)ccc4c3CCN1C(=O)[C@@H](CC(=O)NCC13CC4CC(CC(C4)C1)C3)C[C@@H]2C(=O)N1CCN(C(=O)C2CC2)CC1 | -46 | -54* | ? | ? | ? | -16%
CCOC(=O)c1cnn(-c2ccccc2)c1NC(=O)c1ccccc1 | 17 | 12 | i | -12% | 12% | -12%
Cc1cc(=O)oc(C)c1C(=O)NCCCN1CCN(c2ccccc2F)CC1 | -15 | ? | i | -4% | -8% | -22%
c1cc(CN2CCCNCCNCCCNCC2)ccc1CN1CCCNCCNCCCNCC1 | nt | nt | nt | nt | 6% | nt
COc1ccc(Cl)cc1NC(=O)Nc1cccc([N+](=O)[O-])c1C | -17 | -76* | ? | ? | 20µM* | -2%
Cc1cc([N+](=O)[O-])cc2ncccc12 | -13 | -75* | i | -2% | -1% | -1%
SMILES | D3 ag | DRD3 antagonist | ATXN viability | TGFb inhibitor | ATXN2 expr inh | HepG2 viability
Cc1cc(Br)ccc1NC(=O)COC(=O)c1ccccc1OCC(=O)N(C)C | nt | nt | nt | -8% | nt | 1%
CCCCC[C@H](O)/C=C/C1C(=O)C=C[C@H]1C/C=C\CCCC(=O)OC (stereo partly specified) | 13 | 6 | nt | 22µM* | ? | -76%
O=C(N/N=C(\c1ccccc1)c1ccccn1)c1cccc([N+](=O)[O-])c1 | -12 | -74* | ? | ? | nt | -1%
Cc1ccc(S(=O)(=O)c2nc(-c3ccccc3)oc2NCCN2CCOCC2)cc1 | -13 | -73* | i | 30% | -4% | 8%
Cc1ccc(NC(=O)/C=C/c2ccccc2)c(Br)c1 | -20 | nt | i | 19% | 4% | 7%
COc1cc(/C=N/NC(=O)c2nnn(-c3nonc3N)c2C(C)C)ccc1OCc1ccc(F)cc1 | 57* | 74 | i | ? | -21% | -2%
Cc1occc1C(=O)N/N=C/c1ccc(-c2ccccc2)cc1 | -10 | -15 | i | -15% | 1% | 11µM*
O=[N+]([O-])c1ccccc1/C=C1\C=Cc2ccccc21 | nt | nt | nt | -1% | nt | -42%
CCOc1ccc(Nc2nc(N)c3ccccc3n2)cc1 | -10 | -22 | i | -13% | ? | 16µM*
Cc1cnc(-n2ncc(C(=O)NCC(C)(C)N3CCOCC3)c2C)nc1-c1cccs1 | nt | nt | i | nt | nt | nt
COc1cccc(N2CCN(c3ncnc4c3c(-c3ccccc3)cn4-c3ccc(F)cc3)CC2)c1 | -2 | nt | nt | 1% | nt | -4%
O=C(O)CSc1nnc(-c2ccc3c(c2)OCO3)o1 | 1 | -13 | i | -3% | -34% | -1%
O=C1Nc2c(Br)cccc2C1=O | -40 | -94* | i | ? | -8% | -101%
CCOC(=O)C(=O)CCc1ccccc1 | nt | nt | i | nt | 3% | nt
CCOC(=O)c1ccc(NC(=O)c2oc(=O)c3ccccc3c2-c2ccccc2)cc1 | 1 | nt | i | 11% | 6% | 1%
CC(=O)c1cccc(NC(=O)c2cccc(N3C(=O)c4ccccc4C3=O)c2)c1 | 4 | 15 | i | 1% | -4% | 2.8µM*
COC(=O)C1=C(C)N(Cc2ccccc2)C(=NCCc2ccccn2)N[C@H]1c1cccc(C(F)(F)F)c1 | -23 | -20 | ? | ? | 35µM* | -83%
